# Sampled rows, rich in hits. Any-hit rate of the full collection: about 21%.
# Pf growth 48h: Primary qHTS for delayed death inhibitors of the malarial parasite plastid, 48 hour incubation; P. falciparum luciferase growth in erythrocytes, 48 h; Potency, µM (top dose mostly 28.7 µM), for inactives: top-dose activity change, negative = inhibition, actives largely listed as inhibitors; 310,000 tested, 5.9% active; further: potency means the concentration at half of the fitted maximal effect; on the % scale 0 is the no-effect control and ±100 the full control effect
#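 Growth was read as firefly luciferase luminescence after a 48 h, 37 C, 5% CO2 exposure of compounds to reporter-bearing P. falciparum cultures (0.1% parasitemia, 2% hematocrit final) in Albumax-supplemented RPMI 1640.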
# Cycloheximide cs: Cycloheximide Counterscreen for Small Molecule Inhibitors of Shiga Toxin | 300,000 tested, 12% active | max response, % | cell reporter, cycloheximide protein synthesis inhibition counterscreen; in the data active means max response mostly above about 13%, no sharp cut-off; inactive means mostly below about 14%; further: read at 38.3 µM for the half of the compounds with a filed dose; 0% is about no effect
# HCV inhibitor: qHTS Assay for Inhibitors of Hepatitis C Virus (HCV); Huh7.5.1 HCVcc-Cre infection, luciferase reporter, 44 h; Potency, µM (doses to about 41.8 µM), without a hit: at the highest dose activity change, negative = inhibition, hits mostly inhibitors; 340,000 tested, 3.4% active; AID 651820, 2012; further: potency means the concentration at half of the fitted maximal effect; on the % scale 0 is the no-effect control and ±100 the full control effect
#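 After 44 h co-culture of compound, cells and HCVcc-Cre (~0.5 moi), substrate is added for 15 min at room temperature and luciferase measured over 15 sec. Cells were seeded at 1,000/well and pre-cultured 4 h.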
# Pf growth 96h: Primary qHTS for delayed death inhibitors of the malarial parasite plastid, 96 hour incubation; P. falciparum luciferase reporter growth, 96 h; Potency, µM (series often up to 28.7 µM), for inactives: at the highest dose activity change, negative = inhibition, most hits filed as inhibitors; 320,000 tested, 6.9% active; further: potency means the concentration at half of the fitted maximal effect; on the % scale 0 is the no-effect control and ±100 the full control effect
#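 Erythrocytes infected with luciferase-expressing P. falciparum were dispensed at 2% hematocrit and 0.05% parasitemia (final), then incubated with compounds 96 hours at 37 C in 5% CO2. Luminescence after detection reagent addition reported growth.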
# Shiga inhibitor: A qHTS for Small Molecule Inhibitors of Shiga Toxin. Vero cells, Shiga toxin protein synthesis inhibition reporter. inhibition, % at 38.7 µM. 290,000 tested, 9.2% active. AID 2315, 2010; in the data active means inhibition mostly above about 28%, no sharp cut-off; inactive means mostly below about 43%; further: 0% is about no effect
# AMA1-RON2 inh: qHTS for Inhibitors of AMA1-RON; Towards Development of Antimalarial Drug Lead: Primary Screen | Plasmodium falciparum AMA1 (3D7) - RON2 peptide interaction | AlphaScreen AMA1-biotinylated RON2 peptide binding | Potency, µM (highest dose often 58.2 µM), inactives show at the highest dose activity change, negative = inhibition, actives largely listed as inhibitors | 360,000 tested, 0.2% active | AID 720542, 2013;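 further: potency means the concentration at half of the fitted maximal effect; 0% = vehicle wells and -100% = peptide control; nearly all actives have a fitted effect of over 45% in size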
#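 AMA1 (3D7) with his tag at 25 nM final met compounds first, then biotinylated RON2 peptide at 25 nM; detection used donor plus acceptor beads, 10 µg/mL apiece, read by AlphaScreen after 30 min at room temperature.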
# * hit, by the source's call; i = inactive; ? = inconclusive; · = not tested or not shown; [ ] = dose if it differs, or a comment. Unless noted, the call rests on the fitted dose curve; in most records, active means well fitted curve in the direction sought with a large enough effect; inconclusive means small, poorly fitted or top-dose-only effect, or another doubt; inactive means no such curve, though single readings can be large; an effect the other way counts as inactive or inconclusive.
SMILES,Pf growth 48h,Cycloheximide cs,HCV inhibitor,Pf growth 96h,Shiga inhibitor,AMA1-RON2 inh
COc1ccc(-n2c(SC3CCOC3=O)nc3ccccc3c2=O)cc1OC (stereo not drawn),-1.7%,38.3*,18.6%,62.5%,-2.5,-1.7%
Cc1ccc(C(=O)Nc2ccc(N3CCCC3)cc2)c(C)c1,?,14.8*,?,?,40.6,-14.4%
CCC1CCCCN1C(=O)COC(=O)c1cncc(Br)c1 (stereo not drawn),·,·,·,·,·,-6.6%
CCOc1ccc(Oc2ccccc2NC(=O)CSCC(=O)Nc2cc(C)on2)cc1,?,·,8.91µM*,?,·,-22.9%
CCOC(=O)N1CCN(c2cc(=O)n(-c3ccccc3Cl)c(=O)[nH]2)CC1,7.2%,-4.1,0.7%,-0.4%,-1.5,21.7%
O=C(NCc1ccco1)/C(=C\c1cccs1)NC(=O)c1ccccc1,0.3%,6.6,0.0%,21.2%,-3.6,-4.2%
Cc1cccc(Nc2nc(N3CCOCC3)nc(N3CCOCC3)n2)c1,?,-0.9,?,-36.2%,-11.6,2.5%
CCCC[C@]12Cc3ccccc3[C@H](O1)C1=C(O2)C(=O)c2ccccc2C1=O,?,-1.0,·,0.849µM*,i,·
O=C(NC1CCCCCC1)c1c(O)c2ccccc2[nH]c1=O,?,25.0*,-4.1%,6.2%,84.4*,59.1%
COc1ccccc1NC(=O)NC(=O)c1ccccc1,201.4%,22.9*,-3.1%,-8.5%,58.9*,1.5%
N#Cc1ccccc1C[C@H](N)C(=O)NC[C@H]1O[C@@H](n2cnc3c(N)ncnc32)[C@H](O)[C@@H]1O,·,·,·,·,·,26.5%
CCCN1CCC(=O)N([C@H](CSc2ccc(Br)cc2)Cc2ccccc2)CC1,?,-1.8,-11.3%,1.85µM*,-5.8,-24.4%
CCCOc1ccc(N2C(=O)CC(SCCN)C2=O)cc1 (stereo not drawn),216.0%,50.2*,6.6%,?,93.3*,3.55µM*
Cc1cccc(C)c1NC(=O)C1C(c2ccc3c(c2)OCO3)=Nc2ccccc2N1C(=O)c1ccccn1 (stereo not drawn),·,·,·,·,·,70.2%
CNC1(c2nnnn2-c2ccccc2C)CCOC(C)(C)C1 (stereo not drawn),3.7%,-1.7,9.2%,2.7%,-4.8,-19.4%
COc1ccc(CCN(C)C(=O)c2cc(=O)c3ccccc3o2)cc1OC,?,19.7,14.2%,-3.3%,18.5,-3.2%
COc1ccc(-c2cc(=O)c3cc(OC)ccc3[nH]2)cc1,131.2%,61.5*,-10.7%,67.2%,93.9*,-8.4%
CCOc1ccc(-c2cccc(NC(=O)c3cccs3)c2)nn1,5.22µM*,·,?,3.7µM*,·,18.8%
C[C@@H]1CN([C@H](C)CO)C(=O)CCCn2nncc2CO[C@H]1CN(C)Cc1cccc(O)c1,·,·,·,·,·,-1.4%
Cc1cccc(C)c1NC(=O)C1(C)CN(S(C)(=O)=O)CC(=O)N1Cc1ccco1 (stereo not drawn),·,·,·,·,·,-2.5%
COc1ccc(C(=O)CCC(=O)O)c2ccccc12,0.4%,·,·,-13.2%,·,·
COc1ccc(C(NC(=O)/C=C\c2ccco2)c2ccc(OC)c(OC)c2)cc1 (stereo not drawn),?,25.0*,-8.2%,?,105.0*,-7.5%
COc1cccc(NC(=O)CN(C)S(=O)(=O)c2ccc3[nH]c(=O)oc3c2)c1,-0.6%,1.1,13.5%,23.2%,6.4,-1.9%
Cc1c(C(=O)N(C)C2CCCCC2)sc2nc3ccc(N)cc3n12,·,31.3*,·,·,43.0*,·
CCOCCCn1c(SC(C)C(=O)NCC2CCCO2)nc2sc(C)c(C)c2c1=O (stereo not drawn),?,·,11.0%,?,·,-7.5%
SMILES,Pf growth 48h,Cycloheximide cs,HCV inhibitor,Pf growth 96h,Shiga inhibitor,AMA1-RON2 inh
Cc1cc(/C=C2/SC(=O)N(CC(=O)N3CCOCC3)C2=O)c(C)n1-c1ccccc1F,67.2%,22.1*,?,29.8%,46.8*,-3.4%
CCOC(=O)N1C2c3ccccc3C(c3ccccc32)N1C(=O)OCC,·,·,19.5%,·,·,-4.0%
O=c1c2cc(Br)ccc2nc(-c2ccccc2)n1O,·,11.3*,14.3%,-4.7%,14.9,74.2%
O=C(N/N=C/c1c[nH]c2ccccc12)c1cccc(O)c1,35.5%,26.2*,10.5%,287.7%,70.2*,4.9%
COc1ccccc1Nc1ncc(-c2cccs2)s1,168.3%,40.2*,-10.3%,i,107.9*,-8.8%
O=C(O)c1ccccc1C(=O)OCCCCOC(=O)c1ccccc1C(=O)O,-5.2%,1.6,-0.5%,14.7µM*,-9.5,-7.7%
Cc1ccc(NC(=O)CCN2CCN(C/C=C/c3ccccc3)CC2)cc1,?,2.0,?,·,-10.3,5.2%
C[C@@H]1CN([C@@H](C)CO)C(=O)CCCn2nncc2CO[C@@H]1CN(C)S(=O)(=O)c1cn(C)cn1,·,·,·,·,·,16.0%
Cc1ccc(C(=O)Nc2ccccc2C(=O)NC(CC(=O)O)C(=O)O)cc1 (stereo not drawn),64.9%,2.9,15.7%,?,17.2,1.7%
Cc1ccc(S(=O)(=O)COCCN2CCN(S(=O)(=O)c3ccc(C)cc3)CCC2=O)cc1,·,-4.4,·,·,3.7,·
COc1cc(C(=O)NCC2CCCN2S(=O)(=O)c2cccs2)cc(OC)c1OC (stereo not drawn),11.7µM*,·,2.3%,?,·,1.1%
COc1ccc(CCNC(=O)C2CCCN(c3nc(C)cc(C)n3)C2)cc1 (stereo not drawn),19.3%,10.9,-12.3%,?,-6.6,2.5%
CC(C)(C)OC(=O)C[C@@H]1C/C=C\C[C@H](CC(=O)N[C@@H](CO)Cc2ccccc2)C(=O)N[C@H](C(C)(C)C)COC1=O,·,·,1.6%,·,·,-2.7%
CC1CCN(C(CNS(=O)(=O)c2ccccc2)c2ccccc2)CC1 (stereo not drawn),-18.3%,·,0.5%,-21.5%,·,-12.1%
Cc1ccc(N(C(=O)c2snc(C(N)=O)c2N)C(C(=O)NCC2CCCO2)c2ccc3ncccc3c2)cc1 (stereo not drawn),?,-2.0,-21.7%,1.7%,-6.3,6.0%

# Bioassay records (PubChem)
